# Bioassay records: PubChem BioAssay, several laboratories
# Compounds with a hit are over-represented: about 0.5% of the library has one in this group of screens.
# E coli growth-1: E. coli V3065 growth inhibition, primary screen, counter-screen for AddAB inhibitor project, absorbance, OD600. inhibition, % at 11.9 µM. 330,000 compounds, 0.27% hits. 18 h;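 active = inhibition above the campaign's mean inhibition across all tested compounds plus 3 SD, cut at about 9.9% in these data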;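 note: uninfected addAB+ strain grown without phage in ampicillin broth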
# AddAB inh: growth inhibition of E. coli expressing H. pylori AddAB, primary screen, AddAB inhibitor project, absorbance; inhibition, % at 11.9 µM; 330,000 compounds, 0.29% hits; AID 435030, 2010; in the data active = inhibition above about 12%
# E coli growth-2: E. coli growth inhibition, primary screen, OD600; Escherichia coli growth, 23 h; stronger effect = lower value; OD600 absorbance (concentration not given with the values); 330,000 compounds, 0.21% hits; AID 1053175, 2014;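 active = OD600 absorbance below the run mean of sample wells minus 3.6 SD, in any replicate, cut at about 0.56 in these data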
# Tat export inh: E. coli Tat export inhibitors, primary screen, MC4100, TorA-mCherry reporter, fluorescence, single point. AID 488895, 2010. 340,000 compounds, 0.036% hits. inhibition, % at 10 µM;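 active = mean replicate inhibition at least 50% and at least half of replicates individually reaching 50%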;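 note: exported cargo escapes ClpAP degradation while cytoplasmic cargo is degraded and loses fluorescence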
# phage Ecoli inh: growth loss of phage-infected E. coli, primary screen, RecBCD inhibitor project, absorbance, with phage, HTS. inhibition, % at 11.9 µM. 360,000 compounds, 0.26% hits; in the data active = inhibition above about 11%
# AddAB conf: growth loss of phage-infected E. coli expressing H. pylori AddAB, confirmation, AddAB inhibitor project, absorbance, E. coli V3065, T4 phage, triplicate; OD; T4 phage with gene 2 nonsense mutations; 880 compounds, 64% hits; shares compounds with AddAB inh; inhibition, % at 11.9 µM;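 active = mean inhibition above a set limit taken from the earlier primary screen, cut at about 13% in these data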;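 note: higher means less bacterial growth since AddAB block lets phage replicate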
# RecBCD counter: growth loss of RecBCD+ E. coli with mutant T4 phage, counter-screen for AddAB inhibitor project, absorbance, V66 E. coli; shares compounds with AddAB inh; OD growth; inhibition, % at 11.9 µM; 880 compounds, 73% hits;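 active = mean inhibition above the mean of solvent-only control wells plus 3 SD, cut at about 4% in these data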;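 note: optical density read after an 18 h incubation at 37 °C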
# Bact viability: bacterial viability inhibition counter-screen, confirmation, counter-screen for AddAB inhibitor project, absorbance; shares compounds with AddAB inh; absorbance (AddAB counterscreen); inhibition, % at 11.9 µM; 880 compounds, 35% hits; in the data active = inhibition above about 25%
# Hits are given with their value; n = inactive; x = not tested or not shown.
SMILES,E coli growth-1,AddAB inh,E coli growth-2,Tat export inh,phage Ecoli inh,AddAB conf,RecBCD counter,Bact viability
O=c1c2ccccc2[nH]c2ccc(F)cc12,10.1,14.5,n,n,n,n,8.8,n
N#Cc1ccc(C23CC4(C2)C(CN(CC2CCCCC2)C4c2ccccc2)C3c2ccc(C(F)(F)F)cc2)cc1 (stereo unspecified),x,x,n,x,x,x,x,x
CC1CCCN(Cc2nc3c(c(=O)n(C)c(=O)n3C)n2Cc2c(F)cccc2Cl)C1 (stereo unspecified),16.2,98.6,n,n,n,n,n,n
CCCCn1c(SCC(=O)c2ccc(O)c(O)c2)nc2ccsc2c1=O,n,15,n,n,x,n,4.7,n
CC(ON=Cc1ccc(OC(F)F)cc1)C(=O)Nc1cccc(S(=O)(=O)N2CCOCC2)c1 (stereo unspecified),x,x,n,x,x,x,x,x
CCOC(=O)C1C2COc3ccc(C)cc3C2N2C(=O)c3cc(Cl)ccc3NC(=O)[C@@]12C (stereo partly specified),x,x,n,x,x,x,x,x
N#CC(=NO)c1nc2ccccc2s1,x,x,n,x,x,x,x,x
Fc1cccc(NC(=S)NCc2ccccc2Cl)c1,11,19,n,n,n,33,26,33
CN1CCN(c2ccccc2NC(=O)c2ccc([N+](=O)[O-])o2)CC1,25.5,26.5,n,n,x,101.3,11.5,37.6
O=C(NCCC1=CCCCC1)C1CCN(C(=O)Cc2ccccc2)CC1,98,98,n,n,n,n,n,n
CCC(C)NC(=O)c1cn(CC)c2cc(N3CCN(C(=O)c4ccco4)CC3)c(F)cc2c1=O (stereo unspecified),12,18,n,n,n,96,n,n
CCC(c1nnnn1CS(=O)(=O)c1ccc(C)cc1)N1CCN(c2nc3ccccc3s2)CC1 (stereo unspecified),32,44,n,n,n,n,n,n
C[n+]1ccn(CC(=O)c2cccs2)c1,n,n,n,n,n,x,x,x
O=C(Nc1ccc(N2CCOCC2)cc1)c1ccc([N+](=O)[O-])o1,13.1,15.5,n,n,n,68.7,8.5,n
CN=c1c([N+](=O)[O-])nn(-c2ccc3c(c2)OCCO3)n1O,19,21,n,n,n,31,9.9,31
Cc1ccc(CN=c2c([N+](=O)[O-])nn(-c3ccc4c(c3)OCCO4)n2O)cc1,n,n,n,n,n,x,x,x
CC1C(C#N)=C(N)OC2=C1C(=O)CC(c1ccccc1)C2 (stereo unspecified),73.5,97.1,n,n,n,n,n,n
CC(=O)NNC(=S)NC(=O)c1ccc(C)cc1,n,n,n,n,n,x,x,x
COC(=O)/C(=C\c1ccc([N+](=O)[O-])o1)NC(=O)c1ccccc1,n,n,n,n,n,x,x,x
CC(C)CCNC(=S)Nc1ccc([N+](=O)[O-])cc1,n,n,n,n,n,x,x,x
CCc1nnc(NS(=O)(=O)c2ccc(N/C=C\C(=O)c3ccc(C)cc3)cc2)s1,13,20,n,n,n,n,n,n
COc1ccc(-n2c(C)cc(/C=N/Nc3nnc(C)n3N)c2C)cc1,n,14,x,n,n,n,n,n
CC(=NNC(=O)C(O)c1ccccc1)c1ccc(Cl)s1 (stereo unspecified),x,x,n,x,x,x,x,x
O=C(NCCc1cccc(F)c1)C1CCC(=O)N(CCCc2ccccc2)C1 (stereo unspecified),n,n,n,n,n,x,x,x
Cc1nnc(SCC(=O)NCc2ccc3c(c2)OCO3)s1,44,19,n,n,n,n,n,n
SMILES,E coli growth-1,AddAB inh,E coli growth-2,Tat export inh,phage Ecoli inh,AddAB conf,RecBCD counter,Bact viability
Cc1cc(Cl)ccc1NC(=S)NCc1ccccc1Cl,n,16,n,n,n,15,15,n
CC(=O)NC(c1ccco1)c1cc(F)c2cccnc2c1O (stereo unspecified),n,n,n,n,n,x,x,x
O=c1c2ccccc2nc(/C=C/c2ccc([N+](=O)[O-])o2)n1CCCO,20,31,n,n,n,98,11,41
CC(=O)OCC(=O)[C@@]1(O)CCC2C3CCC4=CC(=O)C=C[C@]4(C)[C@@]3(F)C(O)C[C@@]21C (stereo partly specified),x,x,n,x,x,x,x,x
Cc1cc(/C=N/n2c(COc3ccccc3)nc3ccccc3c2=O)c(O)c([N+](=O)[O-])c1,13.1,14.7,x,n,n,n,14.2,n
O=C(Oc1c(CN2CCOCC2)cc(Cl)c2cccnc12)c1cccs1,n,n,n,n,n,x,x,x
O=C(Nc1ccc(S(=O)(=O)N2CCOCC2)cc1)c1ccc([N+](=O)[O-])o1,n,n,n,n,n,x,x,x
COc1ccc(-c2nc(Cn3c(SCc4cccc(F)c4)nc4ccncc43)c(C)o2)cc1OC,83,96,n,n,n,n,n,n
NC1C2CN(c3nc4c(cc3F)c(=O)c(C(=O)O)cn4-c3ccc(F)cc3F)CC12 (stereo unspecified),98,100,0.044,109,x,99,100,101
Cc1ccc(C(=O)NNC(=S)NC(=O)c2ccco2)cc1,n,12.7,0.467,n,n,n,10.4,n
COCCN1C(=O)NC(c2ccccc2)C(C(C)=O)C1C (stereo unspecified),x,x,n,x,x,x,x,x
O=C(N/N=C/c1c(O)ccc2ccccc12)c1ccc(Br)o1,23,21,x,n,16,15,17,n
NC(=S)NN=Cc1cn(CCC(=O)O)nc1-c1cccc(Br)c1,x,x,n,x,x,x,x,x
CCOc1ccc(NC(=O)CCC(=O)N2CCSc3ccccc32)cc1,n,19,n,n,n,n,n,n
CC1OC2(C)OC(=N)C1(C#N)C(C#N)(C#N)C2c1ccccc1 (stereo unspecified),23,37,n,n,n,n,n,n
O=C(Cn1ccc(C(F)(F)F)n1)NN=Cc1ccc2c(c1)OCO2,x,x,n,x,x,x,x,x
Cc1cccc(NC(=O)NNC(=O)c2ccc3ccccc3c2O)c1,x,x,n,n,n,x,x,x
O=C(Nc1ccccc1O)c1ccccc1O,13.3,23.7,0.478,n,n,n,8.2,n
Cc1ccc(S(=O)(=O)N2CCC(C(=O)OCc3ccccc3)CC2)cc1C,n,21,n,n,n,n,n,n
Cc1ccc(-c2n[nH]c(=S)n2N=Cc2ccc(C)o2)cc1,x,x,n,x,x,x,x,x
Cc1ccc(C(NC(=O)C(C)C)c2cc([N+](=O)[O-])c3cccnc3c2O)cc1 (stereo unspecified),n,n,n,n,n,x,x,x
